# Assay results reported in PubChem BioAssay (Tox21).
# Values without a mark were called inactive. Records with an inconclusive call do not appear. Entries that show only a call come without a potency. Calls of active or inactive are those of the source. Unless noted, calls come from the whole dose curve.
# Tests used:
# [1] = Nuclear factor erythroid 2-related factor 2/antioxidant responsive element (Nrf2/ARE) small molecule agonists: qHTS cell viability counter screen in human keratinocytes (AID 1919968; active = well fitted curve in the direction sought with a large enough effect in the repeat runs; an effect the other way counts as inactive or inconclusive; note: nearly all actives have a fitted effect of over 55% in size; note: potency is the fitted concentration of half-maximal effect)
# Procedure, shortened: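 Seed 1,500 KeratinoSens cells per well, then incubate 5 h at 37 C/5% CO2. Add compounds in DMSO and incubate 23 h. Add CellTiter-Fluor, wait 1 h and read fluorescence.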
# [2] = Nuclear factor erythroid 2-related factor 2/antioxidant responsive element (Nrf2/ARE) small molecule agonists: luciferase reporter gene qHTS assay in human keratinocytes (AID 1919969); note: nearly all actives have a fitted effect of over 35% in size; note: potency is the fitted concentration of half-maximal effect
# [3] = biological target: Gonadotropin-releasing hormone receptor (Homo sapiens) (UniProt P30968); experiment: Human gonadotropin-releasing hormone receptor (GnRHR) small molecule agonists, calcium flux assay in GnRHR-HEK293 cells (AID 1920063); note: nearly all actives have a fitted effect of over 35% in size; note: potency is the fitted concentration of half-maximal effect
# Procedure, shortened: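 Cells: HEK293 stably expressing human GnRHR. Steps: overnight (18 h) culture, 1 h calcium dye loading at 37 C, compound addition, kinetic fluorescence read at 480/540 nm. Each compound tested at 15 concentrations in triplicate.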
# [4] = biological target: KiSS-1 receptor (Homo sapiens) (UniProt Q969F8); experiment: Human kisspeptin (KISS1R) small molecule agonists, calcium flux assay in KISS1R-HEK293 cells (AID 1920064; active = well fitted curve in the direction sought with a large enough effect in the repeat runs; an effect the other way counts as inactive or inconclusive)
# Procedure, shortened: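 Cells plated and incubated 18 h; dye added, 1 h at 37 C; compounds in DMSO pinned in; signal read at 480/540 nm every second for 3 min. Each compound tested at 15 concentrations in triplicate.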
# [5] = p53 small molecule agonists, cell-based qHTS assay with human liver microsomes (AID 1963577)
# Procedure, shortened: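 Cells carrying a p53-responsive bla reporter were rested 5 h (37 C, 5% CO2) before compound transfer. Human liver microsomes plus NADPH, 0.5 mg/mL final apiece, supplied metabolism during the 16 h 37 C exposure.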
# [6] = p53 small molecule agonists, cell-based qHTS assay with rat liver microsomes (AID 1963578)
# Procedure, shortened: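 Fluorescence from a beta-lactamase reporter under a p53 response element was measured after cells had been incubated 16 h at 37 C with test compound and rat liver microsomes plus NADPH (0.5 mg/mL final each).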
# [7] = p53 small molecule agonists, cell-based qHTS assay with human liver microsomes: qHTS cell viability counter screen (AID 1963579); note: nearly all actives have a fitted effect of over 45% in size; note: potency is the fitted concentration of half-maximal effect
# Procedure, shortened: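 Seed p53RE-bla cells at 4,000 per well; incubate 5 h at 37 C; add compound, human liver microsomes and NADPH; incubate 16 h at 37 C; add CellTiter-Glo; after 30 min at room temperature, read luminescence.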
# [8] = p53 small molecule agonists, cell-based qHTS assay with rat liver microsomes: qHTS cell viability counter screen (AID 1963580); note: nearly all actives have a fitted effect of over 45% in size
# Procedure, shortened: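 HCT-116 p53RE-bla, 4,000 cells/well, 5 h pre-incubation; cpd + rat liver microsomes 0.5 mg/mL + NADPH 0.5 mg/mL (final); 16 h, 37 C; CellTiter-Glo, 30 min RT; luminescence.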
# [9] = p53 small molecule agonists, cell-based qHTS assay: qHTS cell viability counter screen (AID 1963581); note: nearly all actives have a fitted effect of over 45% in size; note: potency is the fitted concentration of half-maximal effect
# Procedure, shortened: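 Cells: HCT-116 with p53 response element-driven beta-lactamase. Treatment: 16 h, 37 C, compounds in DMSO. Read: CellTiter-Glo luminescence after 30 min RT.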
# [10] = biological target: 5-hydroxytryptamine receptor 2A (Homo sapiens) (UniProt P28223); experiment: 5-hydroxytryptamine receptor 2A (HTR2A) small molecule antagonists, cell-based qHTS assay (AID 1963586); note: nearly all actives have a fitted effect of over 45% in size; note: potency is the fitted concentration of half-maximal effect
# Procedure, shortened: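 Antagonist-mode intracellular calcium assay: DOI (4 nM) added after 5 min compound pre-incubation at room temperature to dye-loaded HTR2A-CHO cells. Fluorescence followed for 3 min, sampled every second.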
# [11] = biological target: 5-hydroxytryptamine receptor 2A (Homo sapiens) (UniProt P28223); experiment: 5-hydroxytryptamine receptor 2A (HTR2A) small molecule agonists, cell-based qHTS assay (AID 1963587); note: nearly all actives have a fitted effect of over 30% in size; note: potency is the fitted concentration of half-maximal effect
# Procedure, shortened: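 Kinetic calcium-flux fluorescence (2 min, 1 sec intervals) after compound addition in agonist mode. HTR2A-CHO cells were cultured 18 h, then dye-loaded 1 h at 37 C.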
# [12] = biological target: Muscarinic acetylcholine receptor M1 (Homo sapiens) (UniProt P11229); experiment: Cholinergic receptor muscarinic 1 (CHRM1) small molecule antagonists, cell-based qHTS assay (AID 1963588); note: nearly all actives have a fitted effect of over 40% in size; note: potency is the fitted concentration of half-maximal effect
# Procedure, shortened: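 CHRM1-CHO calcium-flux assay, antagonist mode. Cells were seeded 18 h, dye-loaded 1 h at 37 C and given compound for 5 min at RT, then acetylcholine was added at 50nM. FDSS fluorescence was read 3 min; 15 concentrations, three runs.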
# [13] = biological target: Muscarinic acetylcholine receptor M1 (Homo sapiens) (UniProt P11229); experiment: Cholinergic receptor muscarinic 1 (CHRM1) small molecule agonists, cell-based qHTS assay (AID 1963589); note: nearly all actives have a fitted effect of over 35% in size
# Procedure, shortened: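 Agonist-mode qHTS in CHO cells stably carrying human muscarinic M1. Intracellular calcium is tracked by fluorescence every second after compound transfer; each compound runs at 15 concentrations in three independent runs.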
# [14] = cAMP Responsive Elements (CRE) small molecule agonists, cell-based qHTS assay (AID 1963590); note: potency is the fitted concentration of half-maximal effect
# Procedure, shortened: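 Agonist mode qHTS in CRE-bla HEK 293T cells: compounds dosed from DMSO for 3 h at 37 C/5% CO2, followed by LiveBLAzer B/G FRET substrate for 2 h at room temperature.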
# [15] = cAMP Responsive Elements (CRE) small molecule antagonists, cell-based qHTS assay (AID 1963591; active = well fitted inhibition curve with a large enough effect in the signal ratio in the repeat runs, not every such curve was filed as active; the % refers to the signal ratio)
# Procedure, shortened: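 Antagonist mode: test compounds are co-incubated with the adenylyl cyclase activator NKH477 (0.25 uM final) on CRE-bla HEK293T cells for 3 h at 37 °C, followed by LiveBLAzer substrate loading.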
# [16] = biological target: Beta-2 adrenergic receptor (Homo sapiens) (UniProt P07550); experiment: Adrenergic beta2 receptor (ADRB2) small molecule antagonists, cell-based qHTS assay (AID 1963592); note: nearly all actives have a fitted effect of over 50% in size; note: potency is the fitted concentration of half-maximal effect; for activity change, negative = inhibition: series mostly up to about 92 µM
# Procedure, shortened: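 Cells (CHO, stable ADRB2 overexpression) incubated 18-20hr at 37C; compounds added from DMSO; agonist mix (1nM isoproterenol, 100uM IBMX, 25uM Ro-20-1724) added; 0.5hr RT; d2-cAMP and anti-cAMP-cryptate added; 1hr RT; 665/615 nm read.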
# [17] = biological target: D(2) dopamine receptor (Homo sapiens) (UniProt P14416); experiment: Dopamine D2 receptor (DRD2) small molecule agonists, cell-based qHTS assay (AID 1963594); note: nearly all actives have a fitted effect of over 35% in size; note: potency is the fitted concentration of half-maximal effect
# Procedure, shortened: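 cAMP accumulation in DRD2-HEK293 cells measured by HTRF after 1 h detection; compounds added 10 min before NKH477 (200nM […]) forskolin-analogue stimulation, 30 min at room temperature, with Ro20-1724 present at 0.1 mM final.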
# [18] = biological target: D(2) dopamine receptor (Homo sapiens) (UniProt P14416); experiment: Dopamine D2 receptor (DRD2) small molecule antagonists, cell-based qHTS assay (AID 1963595; active = well fitted inhibition curve with a large enough effect in the signal ratio in the repeat runs, with a control signal flat; the % refers to the signal ratio)
# Procedure, shortened: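 HTRF cAMP read-out at 665 and 620 nm emission (340 nm excitation). Antagonist mode: compounds were tested against 12 nM quinpirole in DRD2-HEK293 cells, with 200 nM NKH477 raising cAMP and 0.1 mM Ro20-1724 blocking its breakdown.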
# [19] = p53 small molecule agonists, cell-based qHTS assay (AID 1963582; active = well fitted activation curve with a large enough effect in the signal ratio in the repeat runs, not every such curve was filed as active; the % refers to the signal ratio)
# Procedure, shortened: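 Quantitative HTS in p53RE-bla cells: after a 5 h settling period, compounds delivered in DMSO were left on cells for 16 h at 37 C, and reporter induction was measured as fluorescence following 2 h substrate loading.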
# [20] = biological target: Beta-2 adrenergic receptor (Homo sapiens) (UniProt P07550); experiment: Adrenergic beta2 receptor (ADRB2) small molecule agonists, cell-based qHTS assay (AID 1963593);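 note: CHO cells stably overexpressing human ADRB2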
# Procedure, shortened: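 CHO cells stably over-expressing ADRB2 were plated overnight at 37C, then dosed with compounds plus a stimulation mix containing 100uM IBMX and 25uM Ro-20-1724 for 0.5hr at room temperature. cAMP was measured by HTRF competition, 1hr.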
# Sequence of Beta-2 adrenergic receptor (Homo sapiens) (P07550 whole entry, looked up): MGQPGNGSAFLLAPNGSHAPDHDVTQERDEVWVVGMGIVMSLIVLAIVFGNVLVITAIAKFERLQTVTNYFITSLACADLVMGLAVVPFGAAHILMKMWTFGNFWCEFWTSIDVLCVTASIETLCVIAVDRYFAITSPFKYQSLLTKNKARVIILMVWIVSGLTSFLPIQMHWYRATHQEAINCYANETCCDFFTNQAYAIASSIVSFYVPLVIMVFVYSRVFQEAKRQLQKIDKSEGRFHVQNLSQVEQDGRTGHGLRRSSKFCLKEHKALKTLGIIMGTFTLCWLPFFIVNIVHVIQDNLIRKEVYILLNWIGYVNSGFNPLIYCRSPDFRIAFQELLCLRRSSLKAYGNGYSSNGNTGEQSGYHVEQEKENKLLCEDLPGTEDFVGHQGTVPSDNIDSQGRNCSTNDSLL
# Sequence of Muscarinic acetylcholine receptor M1 (Homo sapiens) (P11229 whole entry, looked up): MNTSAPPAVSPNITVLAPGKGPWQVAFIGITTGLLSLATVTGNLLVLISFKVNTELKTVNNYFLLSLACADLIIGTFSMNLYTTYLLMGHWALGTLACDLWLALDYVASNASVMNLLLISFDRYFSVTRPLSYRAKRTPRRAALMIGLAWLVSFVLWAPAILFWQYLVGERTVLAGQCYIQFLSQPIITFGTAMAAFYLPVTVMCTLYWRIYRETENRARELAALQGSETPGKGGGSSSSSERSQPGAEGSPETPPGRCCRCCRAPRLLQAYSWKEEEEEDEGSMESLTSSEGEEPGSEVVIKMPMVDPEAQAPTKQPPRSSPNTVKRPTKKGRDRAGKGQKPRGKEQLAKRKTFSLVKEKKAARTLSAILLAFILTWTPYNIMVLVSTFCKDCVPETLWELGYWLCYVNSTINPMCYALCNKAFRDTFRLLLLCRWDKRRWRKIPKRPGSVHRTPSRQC
# Sequence of 5-hydroxytryptamine receptor 2A (Homo sapiens) (P28223 whole entry, looked up): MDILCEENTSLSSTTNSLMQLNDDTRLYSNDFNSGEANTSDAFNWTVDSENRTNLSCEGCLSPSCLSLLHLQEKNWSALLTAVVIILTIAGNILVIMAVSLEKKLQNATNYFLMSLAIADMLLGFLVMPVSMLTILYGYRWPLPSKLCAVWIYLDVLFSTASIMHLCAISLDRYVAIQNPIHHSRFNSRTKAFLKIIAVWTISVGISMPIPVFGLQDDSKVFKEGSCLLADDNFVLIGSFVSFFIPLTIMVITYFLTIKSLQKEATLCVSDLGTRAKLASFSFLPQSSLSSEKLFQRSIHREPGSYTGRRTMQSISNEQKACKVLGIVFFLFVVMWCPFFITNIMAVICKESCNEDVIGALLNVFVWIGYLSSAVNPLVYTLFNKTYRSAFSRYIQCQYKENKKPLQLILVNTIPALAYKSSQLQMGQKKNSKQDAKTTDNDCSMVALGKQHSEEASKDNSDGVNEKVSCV
# Sequence of Gonadotropin-releasing hormone receptor (Homo sapiens) (P30968 whole entry, looked up): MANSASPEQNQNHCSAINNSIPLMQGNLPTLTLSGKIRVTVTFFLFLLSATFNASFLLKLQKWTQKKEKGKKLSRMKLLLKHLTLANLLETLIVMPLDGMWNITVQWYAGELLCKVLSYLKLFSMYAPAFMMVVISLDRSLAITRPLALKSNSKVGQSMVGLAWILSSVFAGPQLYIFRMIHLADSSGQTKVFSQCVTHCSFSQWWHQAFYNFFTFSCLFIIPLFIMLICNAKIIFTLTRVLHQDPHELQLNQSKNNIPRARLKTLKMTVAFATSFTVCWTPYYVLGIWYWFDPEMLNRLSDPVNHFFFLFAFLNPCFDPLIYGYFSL
# Sequence of D(2) dopamine receptor (Homo sapiens) (P14416 whole entry, looked up): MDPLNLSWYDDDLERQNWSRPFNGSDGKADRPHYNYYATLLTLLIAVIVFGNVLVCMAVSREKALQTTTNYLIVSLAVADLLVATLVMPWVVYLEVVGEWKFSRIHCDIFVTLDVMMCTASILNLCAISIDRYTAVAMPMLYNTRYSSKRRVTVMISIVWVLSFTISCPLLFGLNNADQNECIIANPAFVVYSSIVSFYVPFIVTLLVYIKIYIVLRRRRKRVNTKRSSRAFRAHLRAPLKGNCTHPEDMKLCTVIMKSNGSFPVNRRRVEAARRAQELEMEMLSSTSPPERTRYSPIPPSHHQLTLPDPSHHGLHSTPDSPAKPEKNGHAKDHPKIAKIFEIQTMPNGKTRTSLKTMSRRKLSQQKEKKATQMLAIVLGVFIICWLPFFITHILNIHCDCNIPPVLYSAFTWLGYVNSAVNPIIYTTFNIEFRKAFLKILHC
# Sequence of KiSS-1 receptor (Homo sapiens) (Q969F8 whole entry, looked up): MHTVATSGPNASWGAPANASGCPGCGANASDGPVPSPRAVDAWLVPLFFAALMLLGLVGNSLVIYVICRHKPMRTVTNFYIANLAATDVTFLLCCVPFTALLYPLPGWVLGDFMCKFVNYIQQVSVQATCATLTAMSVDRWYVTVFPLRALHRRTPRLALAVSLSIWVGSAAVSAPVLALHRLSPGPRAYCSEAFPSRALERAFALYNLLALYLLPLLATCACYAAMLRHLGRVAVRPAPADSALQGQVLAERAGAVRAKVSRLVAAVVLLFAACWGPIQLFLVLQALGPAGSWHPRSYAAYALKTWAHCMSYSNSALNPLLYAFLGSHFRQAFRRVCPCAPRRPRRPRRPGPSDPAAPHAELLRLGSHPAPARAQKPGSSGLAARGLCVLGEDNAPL
compound,measurement,setting,value
CC(=O)O[C@@H]1C(=O)O[C@@H]2[C@H]1OC(=O)[C@@H]2OC(C)=O,Potency,[1],inactive
same,Potency,[2],29.8 µM (active)
same,Potency,[3],inactive
same,outcome,[4],inactive
same,Potency,[5],inactive
same,Potency,[6],inactive
same,Potency,[7],inactive
same,Potency,[8],inactive
same,Potency,[9],inactive
same,Potency,[10],inactive
same,Potency,[11],0.756 µM (active)
same,Potency,[12],inactive
same,Potency,[13],inactive
same,Potency,[14],inactive
same,Potency,[15],inactive
same,Potency,[16],inactive
same,Potency,[17],inactive
same,Potency,[18],inactive
CC(COC(C)(C)C)OCCCO (stereo not drawn),Potency,[1],inactive
same,Potency,[2],inactive
same,Potency,[3],inactive
same,outcome,[4],inactive
same,Potency,[7],inactive
same,Potency,[8],inactive
same,Potency,[19],inactive
same,Potency,[10],inactive
same,Potency,[11],inactive
same,Potency,[12],inactive
same,Potency,[13],inactive
same,Potency,[14],inactive
same,Potency,[16],inactive
same,Potency,[17],inactive
same,Potency,[18],inactive
CC(=O)OCC(=O)[C@@]1(O)CCC2C3CCC4=CC(=O)CC[C@]4(C)C3[C@@H](O)C[C@@]21C (stereo partly drawn),Potency,[1],inactive
same,Potency,[2],inactive
same,Potency,[3],inactive
same,outcome,[4],inactive
same,Potency,[5],inactive
same,Potency,[6],inactive
same,Potency,[8],inactive
same,Potency,[9],inactive
same,Potency,[19],inactive
same,Potency,[11],inactive
same,Potency,[12],inactive
same,Potency,[14],inactive
same,Potency,[15],inactive
same,Potency,[16],inactive
same,Potency,[20],inactive
same,Potency,[17],inactive
same,Potency,[18],inactive
CC(O)c1ccccc1 (stereo not drawn),Potency,[1],inactive
same,Potency,[2],inactive
same,Potency,[3],inactive
same,outcome,[4],inactive
same,Potency,[5],inactive
same,Potency,[7],inactive
same,Potency,[8],inactive
same,Potency,[9],inactive
same,Potency,[19],inactive
same,Potency,[10],inactive
same,Potency,[11],inactive
same,Potency,[12],inactive
same,Potency,[13],inactive
same,Potency,[14],inactive
same,Potency,[15],inactive
same,Potency,[16],inactive
same,Potency,[17],inactive
same,Potency,[18],inactive
CCCCCCCCCCCCN(CCO)CCO,Potency,[1],30.5 µM (active)
same,Potency,[2],inactive
same,Potency,[3],30.8 µM (active)
same,outcome,[4],inactive
same,Potency,[5],inactive
same,Potency,[6],inactive
same,Potency,[7],45.6 µM (active)
same,Potency,[12],11.8 µM (active)
same,Potency,[13],inactive
same,Potency,[16],inactive
same,Potency,[17],inactive
same,Potency,[18],inactive
CCCCCN=C(N)N/N=C/c1c[nH]c2ccc(OC)cc12,Potency,[1],6.68 µM (active)
same,Potency,[2],inactive
same,Potency,[3],inactive
same,outcome,[4],inactive
same,Potency,[5],inactive
same,Potency,[6],inactive
same,Potency,[7],inactive
same,Potency,[8],inactive
same,Potency,[9],15.8 µM (active)
same,Potency,[10],0.0326 µM (active)
same,Potency,[11],0.0107 µM (active)
same,Potency,[12],inactive
same,Potency,[13],inactive
same,Potency,[16],26.6 µM (active)
Nc1nc(Cl)nc2c1ncn2[C@@H]1O[C@H](CO)[C@@H](O)[C@@H]1F,Potency,[1],inactive
same,Potency,[2],inactive
same,Potency,[3],inactive
same,outcome,[4],inactive
same,Potency,[5],inactive
same,Potency,[6],inactive
same,Potency,[7],inactive
same,Potency,[8],inactive
same,Potency,[9],inactive
same,Potency,[10],inactive
same,Potency,[12],inactive
same,Potency,[13],inactive
same,Potency,[14],29.8 µM (active)
same,Potency,[15],inactive
same,Potency,[16],inactive
same,Potency,[17],0.422 µM (active)
same,Potency,[18],inactive
O=C1c2ccccc2C(=O)c2cc(Cl)ccc21,"activity change, negative = cytotoxicity",[1],-4.18% [at 8.39 µM]
same,"activity, positive = activation",[2],3.42% [at 8.39 µM]
same,activity change,[3],"-1.12% [at 5.22 µM, active compounds read high]"
same,activation,[4],-0.408% [at 6.97 µM]
same,activation,[5],-0.0412% [at 5.99 µM]
same,activation,[6],1.77% [at 5.99 µM]
same,"activity change, negative = cytotoxicity",[7],3.98% [at 5.99 µM]
same,"activity change, negative = cytotoxicity",[8],0.229% [at 5.99 µM]
same,"activity, negative = inhibition",[10],0.237% [at 5.62 µM]
same,activation,[11],-2.59% [at 7.02 µM]
same,"activity, negative = inhibition",[12],-8.9% [at 5.58 µM]
same,activation,[13],-0.206% [at 6.97 µM]
same,activation,[14],-1.41% [at 8.39 µM]
same,"activity change, negative = inhibition",[15],-1.91% [at 8.39 µM]
same,"activity change, negative = inhibition",[16],-7.09% [at 8.39 µM]
same,activation,[17],1.23% [at 8.39 µM]
same,"activity change, negative = inhibition",[18],-1.19% [at 8.38 µM]
